Assay results as given in PubChem BioAssay (EPA / NIEHS).
Records with an inconclusive call do not appear. Activity calls are given as the source filed them. The calls were made as follows, unless noted: active = hit-call score of the fitted dose curve at least 0.9, where 1 is the maximum; inconclusive = response in the unintended direction; inactive = score below 0.9.

Experiments:
[1] = TOX21_p53_BLA_p2_viability: Viability Assessment in the Tox21 HCT-116 p53 Agonism Beta-lactamase Assay, Phase 2 (AID 2283591);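 also: compound exposure lasted 16 h at 37 °C; actives lower the ATP signal meaning cytotoxicity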
Procedure, shortened: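 HCT116 p53-bla cells, 4000/well, dosed after 5 h plating (217-fold dilution of DMSO stocks) and incubated 16 h at 37C. Viability taken as cellular ATP by CellTiter-Glo luminescence after 30 min RT; signal loss marks cytotoxicity.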

[2] = target: Cellular tumor antigen p53 (Homo sapiens) (UniProt P04637); test: TOX21_p53_BLA_p2_ratio: Tox21 HCT-116 p53 Agonism Beta-lactamase Assay, Ratio, Phase 2 (AID 2283592)
Cellular tumor antigen p53 (Homo sapiens), sequence (P04637 whole entry, looked up): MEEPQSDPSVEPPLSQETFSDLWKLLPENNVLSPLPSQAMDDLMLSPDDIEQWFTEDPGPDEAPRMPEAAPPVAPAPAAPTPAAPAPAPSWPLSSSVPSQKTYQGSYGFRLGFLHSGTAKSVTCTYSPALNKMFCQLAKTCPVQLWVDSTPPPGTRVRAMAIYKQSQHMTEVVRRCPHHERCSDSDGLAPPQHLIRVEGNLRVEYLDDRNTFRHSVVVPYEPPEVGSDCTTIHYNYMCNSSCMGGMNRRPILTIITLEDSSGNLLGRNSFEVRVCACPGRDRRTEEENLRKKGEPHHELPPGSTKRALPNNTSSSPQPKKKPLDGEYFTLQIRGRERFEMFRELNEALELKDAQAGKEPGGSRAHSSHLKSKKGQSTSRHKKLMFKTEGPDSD
Procedure, shortened: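 Human colon HCT116 cells with an inducible p53 beta-lactamase reporter are exposed to test chemicals for 16 h at 37C. Reporter induction is read as the 460/530 nm emission ratio after CCF4-AM loading, normalized to DMSO.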

[3] = TOX21_p53_BLA_p3_viability: Viability Assessment in the Tox21 HCT-116 p53 Agonism Beta-lactamase Assay, Phase 3 (AID 2283593);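 also: cells exposed to compound for 16 h before reading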
Procedure, shortened: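 HCT116 cells, 4000/well, dosed 5 h after plating by pin transfer (217-fold dilution from DMSO stock) and incubated 16 h at 37C, 5% CO2. Viability read as ATP luminescence with CellTiter-Glo after 30 min at room temperature.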

[4] = target: Cellular tumor antigen p53 (Homo sapiens) (UniProt P04637); test: TOX21_p53_BLA_p3_ratio: Tox21 HCT-116 p53 Agonism Beta-lactamase Assay, Ratio, Phase 3 (AID 2283596)
Procedure, shortened: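 HCT116 p53-bla cells (4000/well) given compound in DMSO (217-fold dilution) after 5 h, incubated 16 h at 37C. CCF4-AM substrate 2 h at room temperature; 460/530 nm emission ratio, gain fitted against DMSO.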

[5] = TOX21_p53_BLA_p4_viability: Viability Assessment in the Tox21 HCT-116 p53 Agonism Beta-lactamase Assay, Phase 4 (AID 2283597);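 also: hits lower the luminescence signal meaning cytotoxicity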
Procedure, shortened: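 Luminescent ATP readout (CellTiter-Glo, 30 min, room temperature) in the same wells as the p53 bla ratio. HCT116 cells were treated for 16 h at 37C with DMSO-dissolved compounds.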

[6] = target: Cellular tumor antigen p53 (Homo sapiens) (UniProt P04637); test: TOX21_p53_BLA_p4_ratio: Tox21 HCT-116 p53 Agonism Beta-lactamase Assay, Ratio, Phase 4 (AID 2283601)
Procedure, shortened: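 HCT-116 p53 beta-lactamase reporter cells (4000/well) preincubated 5 h, then compound (217-fold dilution of DMSO stock) for 16 h at 37C. CCF4-AM substrate added 2 h at room temperature; 460/530 nm emission ratio fitted upward versus DMSO.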

[7] = target: Cellular tumor antigen p53 (Homo sapiens) (UniProt P04637); test: TOX21_p53_BLA_p5_ratio: Tox21 HCT-116 p53 Agonism Beta-lactamase Assay, Ratio, Phase 5 (AID 2283599)
Procedure, shortened: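 HCT-116 p53-bla cells (4000/well) plated 5 h, dosed with compound (217-fold DMSO dilution) for 16 h at 37 C; CCF4-AM substrate 2 h at room temperature. Activity is the 460/530 nm emission ratio (405 nm excitation), fitted in gain-of-signal direction versus DMSO.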

[8] = TOX21_p53_BLA_p5_viability: Viability Assessment in the Tox21 HCT-116 p53 Agonism Beta-lactamase Assay, Phase 5 (AID 2283600)
Procedure, shortened: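 Seeded cells (4000/well) settle 5 h before compound addition. Plates then incubate 16 h at 37C, receive FRET substrate for 2 h, and finally CellTiter-Glo, with luminescence measured after a 30 min room-temperature incubation.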

[9] = target: Thyroid hormone receptor alpha (Rattus norvegicus) + Thyroid hormone receptor beta (Rattus norvegicus) (UniProt P18113+P63059); test: TOX21_TR_LUC_GH3_Agonist_Followup: Tox21 GH3 Thyroid Hormone Receptor Agonism Luciferase Follow-Up Assay (AID 2283939)
Thyroid hormone receptor alpha (Rattus norvegicus) + Thyroid hormone receptor beta (Rattus norvegicus), sequence (P63059 whole entry, looked up): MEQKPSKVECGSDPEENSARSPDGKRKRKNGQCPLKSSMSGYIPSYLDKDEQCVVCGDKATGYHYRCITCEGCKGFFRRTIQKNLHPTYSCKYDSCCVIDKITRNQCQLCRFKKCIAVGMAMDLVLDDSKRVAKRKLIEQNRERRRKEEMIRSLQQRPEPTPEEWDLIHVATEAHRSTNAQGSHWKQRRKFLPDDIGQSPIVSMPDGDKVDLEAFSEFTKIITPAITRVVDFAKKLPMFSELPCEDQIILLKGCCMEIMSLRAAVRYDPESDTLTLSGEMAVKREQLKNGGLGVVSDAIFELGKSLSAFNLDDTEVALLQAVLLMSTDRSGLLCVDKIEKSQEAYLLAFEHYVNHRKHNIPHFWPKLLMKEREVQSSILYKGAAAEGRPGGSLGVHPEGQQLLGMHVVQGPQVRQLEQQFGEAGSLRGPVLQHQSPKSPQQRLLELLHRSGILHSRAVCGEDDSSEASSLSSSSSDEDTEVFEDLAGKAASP
Thyroid hormone receptor alpha (Rattus norvegicus) + Thyroid hormone receptor beta (Rattus norvegicus), sequence (P18113 whole entry, looked up): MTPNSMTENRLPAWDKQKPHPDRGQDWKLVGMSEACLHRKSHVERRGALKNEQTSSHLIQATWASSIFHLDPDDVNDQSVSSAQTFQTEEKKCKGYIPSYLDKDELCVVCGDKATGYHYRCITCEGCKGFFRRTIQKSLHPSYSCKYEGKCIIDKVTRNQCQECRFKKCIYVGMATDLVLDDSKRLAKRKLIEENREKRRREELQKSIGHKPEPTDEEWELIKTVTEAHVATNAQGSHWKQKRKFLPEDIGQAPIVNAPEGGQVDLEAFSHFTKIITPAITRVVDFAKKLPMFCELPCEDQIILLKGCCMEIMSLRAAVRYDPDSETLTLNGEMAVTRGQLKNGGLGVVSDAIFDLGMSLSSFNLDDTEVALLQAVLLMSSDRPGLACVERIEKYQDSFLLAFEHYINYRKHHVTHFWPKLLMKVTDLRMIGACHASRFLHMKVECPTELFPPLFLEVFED
Procedure, shortened: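 Rat GH3 cells (1,500/well) in serum-free assay medium, treated with 15-point series, 92 uM to 5 nM final, for 24 h at 37C. Luciferase via ONE-Glo luminescence; gain of signal fitted against DMSO, T3 positive control.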

THRA (gene 7067) = THRA (gene 7067) (UniProt P10827); test: TOX21_TRA_COA_Agonist_Followup_ratio: Tox21 Thyroid Hormone Receptor alpha Agonism through Coactivator Recruitment Follow-Up Assay, Ratio (AID 2283948; active = hit-call score of the fitted dose curve at least 0.9, where 1 is the maximum; inactive = score below 0.9)
THRA (gene 7067), sequence (P10827 whole entry, looked up, the tested form may be a part): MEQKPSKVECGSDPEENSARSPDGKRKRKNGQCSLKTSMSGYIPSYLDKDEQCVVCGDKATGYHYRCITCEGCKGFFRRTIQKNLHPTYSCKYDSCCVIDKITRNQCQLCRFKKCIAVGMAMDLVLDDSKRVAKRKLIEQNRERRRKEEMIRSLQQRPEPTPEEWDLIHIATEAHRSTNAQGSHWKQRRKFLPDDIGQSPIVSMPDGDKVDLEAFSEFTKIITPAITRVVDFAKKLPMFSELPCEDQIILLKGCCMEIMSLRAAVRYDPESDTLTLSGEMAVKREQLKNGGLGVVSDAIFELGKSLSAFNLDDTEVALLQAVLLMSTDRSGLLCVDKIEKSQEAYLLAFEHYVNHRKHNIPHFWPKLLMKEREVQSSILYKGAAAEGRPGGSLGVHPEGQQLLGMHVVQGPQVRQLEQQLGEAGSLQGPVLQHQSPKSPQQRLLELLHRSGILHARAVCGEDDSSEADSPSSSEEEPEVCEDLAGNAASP
Procedure, shortened: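 Agonist-mode biochemical TR-FRET with TRα LBD and SRC-2 coactivator peptide; activity expressed as percent of T3 response over DMSO baseline.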

THRB (gene 7068) [10] = target: THRB (gene 7068) (UniProt P10828); test: TOX21_TRB_BLA_Agonist_Followup_ratio: Tox21 Thyroid Hormone Receptor beta Agonism Beta-lactamase (BLA) Follow-Up Assay, Ratio (AID 2283954)
THRB (gene 7068), sequence (P10828 whole entry, looked up, the tested form may be a part): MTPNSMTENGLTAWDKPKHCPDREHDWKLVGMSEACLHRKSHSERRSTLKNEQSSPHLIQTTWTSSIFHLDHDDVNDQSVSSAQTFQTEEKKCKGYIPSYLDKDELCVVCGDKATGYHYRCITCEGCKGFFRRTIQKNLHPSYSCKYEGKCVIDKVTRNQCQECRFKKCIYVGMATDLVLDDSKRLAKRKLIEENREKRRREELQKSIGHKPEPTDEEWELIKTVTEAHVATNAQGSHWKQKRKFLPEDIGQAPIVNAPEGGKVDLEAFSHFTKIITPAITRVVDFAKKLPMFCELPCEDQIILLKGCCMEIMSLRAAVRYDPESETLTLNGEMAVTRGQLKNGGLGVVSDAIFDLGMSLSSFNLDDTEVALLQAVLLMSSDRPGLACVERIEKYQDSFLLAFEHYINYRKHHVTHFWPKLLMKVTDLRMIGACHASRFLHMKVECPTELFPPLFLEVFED
Procedure, shortened: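 Human TRβ LBD–GAL4 DBD fusion in GeneBLAzer UAS-bla HEK293T cells; 11 concentrations in triplicate, 18 h at 37°C/5% CO2, T3 as agonist control. CCF4-AM substrate 2 h at room temperature; 460:530 nm ratio fitted for gain of signal versus DMSO.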

THRB (gene 7068) [11] = target: THRB (gene 7068) (UniProt P10828); test: TOX21_TRB_COA_Agonist_Followup_ratio: Tox21 Thyroid Hormone Receptor beta Agonism through Coactivator Recruitment Follow-Up Assay, Ratio (AID 2283963; active = hit-call score of the fitted dose curve at least 0.9, where 1 is the maximum; inactive = score below 0.9)
Procedure, shortened: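 Agonism is measured as coactivator recruitment in a purified-protein TR-FRET format, using GST-TRβ LBD at 5.0 nM, fluorescein-SRC-2 peptide at 200 nM and Tb-labeled anti-GST antibody at 2 nM. Values are 520:495 nm ratios relative to DMSO (0%) and T3 (100%).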

[12] = target: Retinoic acid receptor RXR-alpha (Homo sapiens) (UniProt P19793); test: TOX21_TR_RXR_BLA_Agonist_Followup_ratio: Tox21 Thyroid Hormone Receptor beta Retinoid X Receptor alpha (RXRa) Agonism Beta-lactamase (BLA) Follow-Up Assay, Ratio (AID 2283968)
Retinoic acid receptor RXR-alpha (Homo sapiens), sequence (P19793 whole entry, looked up, the tested form may be a part): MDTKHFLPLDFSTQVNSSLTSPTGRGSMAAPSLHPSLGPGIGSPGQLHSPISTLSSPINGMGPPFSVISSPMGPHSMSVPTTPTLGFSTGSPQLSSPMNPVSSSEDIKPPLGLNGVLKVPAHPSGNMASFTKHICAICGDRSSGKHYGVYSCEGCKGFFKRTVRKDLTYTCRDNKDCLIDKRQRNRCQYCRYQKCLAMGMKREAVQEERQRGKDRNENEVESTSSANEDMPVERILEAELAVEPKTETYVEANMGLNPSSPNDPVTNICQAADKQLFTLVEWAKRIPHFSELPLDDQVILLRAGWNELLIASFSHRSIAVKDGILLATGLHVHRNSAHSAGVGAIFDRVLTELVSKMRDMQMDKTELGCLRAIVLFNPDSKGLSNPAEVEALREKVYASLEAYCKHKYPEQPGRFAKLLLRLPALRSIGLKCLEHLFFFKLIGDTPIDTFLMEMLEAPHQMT
Procedure, shortened: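 RXRa-UAS-bla HEK293T cells (GAL4 beta-lactamase reporter) were treated with compounds at 11 concentrations in triplicate for 16 h at 37C/5% CO2, then loaded with CCF4-AM substrate for 2 h at room temperature; activity is the 460:530 nm ratio versus DMSO baseline.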

[13] = TOX21_TR_RXR_BLA_Agonist_Followup_viability: Viability Assessment in the Tox21 Thyroid Hormone Receptor beta Retinoid X Receptor alpha (RXRa) Agonism Beta-lactamase (BLA) Follow-Up Assay (AID 2283970)
Procedure, shortened: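 RXRa-UAS-bla HEK293T cells seeded at 2,500/well in phenol red-free DMEM with 2% charcoal-stripped FBS, exposed to compound 16h at 37C/5% CO2 in qHTS. Viability read by CellTiter-Glo ATP luminescence; bidirectional fitting against DMSO baseline, signal loss indicating cytotoxicity.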

Measured: outcome

CC(Cl)=CCCl
inactive: [1] | [2] | [3] | [4] | [5] | [6]

Cc1ccccc1C#N
inactive: [1] | [2] | [3] | [4] | [7]

Cc1occc1SSc1ccoc1C
inactive: [1] | [2] | [3] | [4] | [7] | [8]

CSCC[C@H](NC(=O)[C@H](Cc1ccc(OS(=O)(=O)O)cc1)NC(=O)[C@@H](N)CC(=O)O)C(=O)NCC(=O)N[C@@H](Cc1c[nH]c2ccccc12)C(=O)N[C@@H](CCSC)C(=O)N[C@@H](CC(=O)O)C(=O)N[C@@H](Cc1ccccc1)C(N)=O
inactive: [1] | [2] | [3] | [4] | [5] | [8] | [6] | [9] | THRA (gene 7067) | THRB (gene 7068) [10] | THRB (gene 7068) [11] | [12] | [13]
